In PubChem BioAssay AID651551 (Sanford-Burnham Center for Chemical Genomics, 2012):

assay: GAPDH versus PEG-3 reporter suppression – cell-based, luminescence, counter-screen for PEG-3 promoter inhibitor project, SAR follow-up (AID 651551); settings: HeLa PEG-Prom / GAPDH luciferase reporter, 6 or 24 h, run 2, 24 h; at 99 µM (top of the series)

Row | Structure (SMILES) | inhibition % (higher = more inhibition) [%]
1 | Cc1cc(NC(=O)c2cccc(C)c2C)n(-c2nc3ccccc3[nH]2)n1 | 54.6
2 | COc1ccccc1Nc1nc(-c2sc(NC(=O)c3ccco3)nc2C)cs1 | 76.4
3 | Cc1cc(NC(=O)c2ccccc2C(F)(F)F)n(-c2nc3ccccc3[nH]2)n1 | 95.1
4 | CCn1nc(C(=O)Nc2nc(-c3ccccn3)cs2)c2ccccc2c1=O | 53.9
5 | O=C(Nc1nc(-c2ccccc2)cs1)c1nn(-c2ccccc2)c(=O)c2ccccc12 | 43.1
6 | CCCn1nc(C(=O)Nc2nc(-c3ccccn3)cs2)c2ccccc2c1=O | 71.7
7 | O=C(Nc1nc2ccccc2s1)c1nn(-c2ccccc2)c(=O)c2ccccc12 | 60.8
8 | CCCn1nc(C(=O)Nc2nc3ccccc3s2)c2ccccc2c1=O | 44.3
9 | Cc1nc(NC(=O)c2ccccc2)sc1-c1csc(Nc2ccccc2)n1 | 87.7
10 | O=C(Nc1nccs1)c1nn(-c2ccccc2)c(=O)c2ccccc12 | 56.2
11 | COc1ccc(-n2nc(C(=O)NCC(=O)Nc3ccc(OC)c(OC)c3)c3ccccc3c2=O)cc1 | 86.5
12 | COc1ccc(Cl)cc1Nc1nc(-c2sc(NC(=O)c3ccccc3)nc2C)cs1 | 75.6
13 | Cc1cc(NC(=O)c2ccccc2C)n(-c2nc3ccccc3[nH]2)n1 | 76.4
14 | Cc1nc(NC(=O)c2ccccc2)sc1-c1csc(Nc2cccc(Cl)c2C)n1 | 46.8
15 | Cc1nc(NC(=O)c2ccccc2)sc1-c1csc(Nc2ccccc2Cl)n1 | 60.8
16 | Cc1ccc(Cl)cc1Nc1nc(-c2sc(NC(=O)c3ccco3)nc2C)cs1 | 85.8
17 | COCCCNC(=O)c1ccc(Cn2c(=O)c3ccccc3n(Cc3ccccc3C#N)c2=O)cc1 | 78
18 | Cc1cc(NC(=O)c2ccccc2)n(-c2nc3ccccc3n2C)n1 | 4.57
19 | COc1ccc(-n2nc(C(=O)NCC(=O)Nc3cc(OC)c(OC)c(OC)c3)c3ccccc3c2=O)cc1OC | 71.7
20 | CCCn1nc(C(=O)Nc2nc(-c3ccncc3)cs2)c2ccccc2c1=O | 72
21 | COc1ccc(-n2nc(C(=O)NCC(=O)Nc3cccc(OC)c3)c3ccccc3c2=O)cc1 | 27.5
22 | Cc1cc(NC(=O)c2ccccc2)n(-c2nc3ccccc3[nH]2)n1 | -1.45
23 | CCn1cc(C(=O)NCc2ccco2)c(=O)c2cc(S(=O)(=O)N3CCCC3)ccc21 | 48.4
